Results from the supplement of paper PMC13380429.

Tested on: Vero E6 infected with SARS-CoV-2
Assay: inhibition of SARS-CoV-2 cytopathic effect; higher = more antiviral protection, active = above 15
Conditions: 48 h

Measured: inhibition of SARS-CoV-2 cytopathic effect

CC[C@H](C)C(=O)O[C@H]1C[C@@H](C)C=C2C=C[C@H](C)[C@H](CC[C@@H]3C[C@@H](O)CC(=O)O3)[C@H]21 [lovastatin]
inactive: 1 nM -0.49% | 8.33 nM 4.16% | 100 nM 1.14% | 833.33 nM 1.16% | 10000 nM 0.82%

Clc1ccc(C2=CCC[C@H]3CC[C@@H]2N3)cn1
inactive: 1 nM -2.02% | 8.33 nM 2.33% | 100 nM -0.54% | 833.33 nM 0.15% | 10000 nM -1.94%

COC1=C2C[C@@H](C)C[C@H](OC)[C@H](O)[C@@H](C)/C=C(\C)[C@H](OC(N)=O)[C@@H](OC)/C=C\C=C(/C)C(=O)NC(=CC1=O)C2=O [geldanamycin]
inactive: 1 nM 1.08% | 8.33 nM 2.06% | 100 nM 0.35% | 833.33 nM -3.32% | 10000 nM -4.4%

CCCCCCCCCCCCC[N+](C)(C)Cc1ccccc1 [benzalkonium]
inactive: 1 nM -0.66% | 8.33 nM 0.17% | 100 nM -0.42% | 833.33 nM 1.78% | 10000 nM -8.08%

CCCCCCCCCCCCCCCC[N+](C)(C)CCN(Cc1ccc(OC)cc1)c1ncccn1 [thonzonium]
inactive: 1 nM -1.08% | 8.33 nM -1.07% | 100 nM 3.19% | 833.33 nM -1.67% | 10000 nM -15.8%

COC(=O)C1=C(C)NC(C)=C(C(=O)OC(C)C)[C@@H]1c1cccc2nonc12 [isradipine]
inactive: 1 nM 0.75% | 8.33 nM 2.79% | 100 nM 1.21% | 833.33 nM 2.05% | 10000 nM 1.88%

CN(N=O)C(=O)N[C@@H](C=O)[C@@H](O)[C@H](O)[C@H](O)CO [streptozotocin]
inactive: 1 nM -2.28% | 8.33 nM -2.25% | 100 nM 2.59% | 833.33 nM 1% | 10000 nM 3.27%

CN(C)c1cc(CNCC(C)(C)C)c(O)c2c1C[C@H]1C[C@H]3[C@H](N(C)C)C(O)=C(C(N)=O)C(=O)[C@@]3(O)C(O)=C1C2=O [omadacycline]
inactive: 1 nM -0.66% | 8.33 nM 0.51% | 100 nM 1.58% | 833.33 nM -0.64% | 10000 nM -1.14%

CCCN(CCC)S(=O)(=O)c1ccc(C(=O)O)cc1 [probenecid]
inactive: 1 nM -0.75% | 8.33 nM -2.02% | 100 nM -2.27% | 833.33 nM -2.63% | 10000 nM -2.19%

C=C(C)[C@@H]1CC[C@]2(C(=O)O)CC[C@]3(C)[C@H](CC[C@@H]4[C@@]5(C)CC[C@H](O)C(C)(C)[C@@H]5CC[C@]43C)[C@@H]12 [betulinic-acid]
inactive: 1 nM -1.47% | 8.33 nM -3.53% | 100 nM -2.01% | 833.33 nM 0.38% | 10000 nM 0.04%

c1ccc(-c2nc(CN3CCN(c4ncccn4)CC3)c[nH]2)cc1
inactive: 1 nM -2.28% | 8.33 nM -0.03% | 100 nM -3.72% | 833.33 nM -0.79% | 10000 nM -1.23%

COc1ccc(COc2ccc(Cc3cnc(N)nc3N)cc2OC)cc1
inactive: 1 nM -0.78% | 8.33 nM -1.56% | 100 nM -0.01% | 833.33 nM 0.11% | 10000 nM 0.48%

CCCCCN(CCCOC)C(=O)[C@@H](CCC(=O)O)NC(=O)c1ccc(Cl)c(Cl)c1 [dexloxiglumide]
inactive: 1 nM -5.32% | 8.33 nM -1.73% | 100 nM 2.58% | 833.33 nM -1.51% | 10000 nM 2.38%

CCn1cc(C(=O)O)c(=O)c2cc(F)c(N3CCNCC3)cc21 [norfloxacin]
inactive: 1 nM 2.7% | 8.33 nM 2.29% | 100 nM 3.02% | 833.33 nM -0.29% | 10000 nM 3.46%

O=c1c2ccccc2nc2n1CCc1c-2[nH]c2ccccc12 [rutaecarpine]
inactive: 1 nM -1.97% | 8.33 nM 0.36% | 100 nM -0.87% | 833.33 nM 0.6% | 10000 nM -0.59%

CCOC(=O)C1=C(C)NC(C)=C(C(=O)OC)C1c1cccc(Cl)c1Cl (stereo not given) [felodipine]
inactive: 1 nM 1.65% | 8.33 nM 3.36% | 100 nM 5.39% | 833.33 nM 4.84% | 10000 nM 1.57%

CCN1C[C@]2(COC(=O)c3ccccc3N3C(=O)C[C@H](C)C3=O)CC[C@H](OC)[C@@]34[C@@H]5C[C@H]6[C@H](OC)[C@@H]5[C@](O)(C[C@@H]6OC)[C@](O)([C@@H](OC)[C@H]23)[C@@H]14 [methyllycaconitine]
inactive: 1 nM -1.85% | 8.33 nM -0.91% | 100 nM 0.85% | 833.33 nM 0.06% | 10000 nM -1.4%

Clc1ccc(C(c2ccccc2Cl)C(Cl)Cl)cc1 (stereo not given) [mitotane]
inactive: 1 nM -2.51% | 8.33 nM -1.75% | 100 nM -2.14% | 833.33 nM -2.16% | 10000 nM 0.99%

CCOC(=O)[C@H](CCc1ccccc1)N[C@@H](C)C(=O)N1Cc2cc(OC)c(OC)cc2C[C@H]1C(=O)O [moexipril]
inactive: 1 nM -1.91% | 8.33 nM 1.34% | 100 nM -0.63% | 833.33 nM -0.22% | 10000 nM 0.1%

CN1C(=O)C[C@@H](C(=O)N[C@@H](Cc2c[nH]cn2)C(=O)N2CCC[C@H]2C(N)=O)NC1=O [taltirelin]
inactive: 1 nM 1.73% | 8.33 nM 3.69% | 100 nM 3% | 833.33 nM 3.21% | 10000 nM 4.65%

CCC(Cc1c(I)cc(I)c(N)c1I)C(=O)O (stereo not given) [iopanic-acid]
inactive: 1 nM 2.78% | 8.33 nM 2.89% | 100 nM 1.6% | 833.33 nM 0.47% | 10000 nM 2.12%

COc1ccccc1N1CCN(CCN(C(=O)C2CCCCC2)c2ccccn2)CC1
inactive: 1 nM -3.64% | 8.33 nM -4.61% | 100 nM -0.56% | 833.33 nM 3.47% | 10000 nM -0.29%

CC(=O)OC[C@H]1O[C@@H](n2ccc(=O)[nH]c2=O)[C@H](OC(C)=O)[C@@H]1OC(C)=O [uridine-triacetate]
inactive: 1 nM -1.68% | 8.33 nM 0.37% | 100 nM 0.84% | 833.33 nM -3.59% | 10000 nM -0.59%

O=C(Nc1ccc(O)cc1)c1ccccc1O [N-salicoylaminophenol]
inactive: 1 nM 1.23% | 8.33 nM 2.05% | 100 nM 1.76% | 833.33 nM 2.47% | 10000 nM 4.87%

CCN(c1cc(-c2ccc(CN3CCOCC3)cc2)cc(C(=O)NCc2c(C)cc(C)[nH]c2=O)c1C)C1CCOCC1 [tazemetostat]
inactive: 1 nM 2.86% | 8.33 nM 0.49% | 100 nM 3.47% | 833.33 nM 0.53% | 10000 nM -0.93%

O=C(O)/C=C/CO [trans-4-hydroxycrotonic-acid]
inactive: 1 nM 2.26% | 8.33 nM 3.93% | 100 nM 1.39% | 833.33 nM 5.18% | 10000 nM 4.35%

CC(CNS(=O)(=O)C(C)C)c1ccc(-c2ccc(C#N)cc2)cc1 (stereo not given)
inactive: 1 nM -2% | 8.33 nM 0.02% | 100 nM 0.68% | 833.33 nM 0.84% | 10000 nM 0.85%

O=C(/C=C/c1c(C(=O)O)[nH]c2cc(Cl)cc(Cl)c12)Nc1ccccc1 [gavestinel]
inactive: 1 nM -3.94% | 8.33 nM -3.2% | 100 nM -2.69% | 833.33 nM -2.17% | 10000 nM -3.95%

O=C(Nc1ccc(Cl)nc1)c1ccc(Cl)cc1
inactive: 1 nM 0.45% | 8.33 nM 1.94% | 100 nM 2.79% | 833.33 nM 0.19% | 10000 nM 0.84%

CC(=O)O[C@H]1C[C@H](O[C@H]2[C@@H](O)C[C@H](O[C@H]3[C@@H](O)C[C@H](O[C@H]4CC[C@@]5(C)[C@H](CC[C@@H]6[C@@H]5C[C@@H](O)[C@]5(C)[C@@H](C7=CC(=O)OC7)CC[C@]65O)C4)O[C@@H]3C)O[C@@H]2C)O[C@H](C)[C@H]1O[C@@H]1O[C@H](CO)[C@@H](O)[C@H](O)[C@H]1O [lanatoside-C]
inactive: 1 nM 0.4% | 8.33 nM -0.46% | 100 nM -8.78% | 833.33 nM -9.54% | 10000 nM -11.4%

O=C(c1ccc2nccnc2c1)N1CCCCC1 [ampalex]
inactive: 1 nM -0.24% | 8.33 nM 0.88% | 100 nM 0.65% | 833.33 nM 0.17% | 10000 nM 0.77%

O=C(OCC(COC(=O)c1cccnc1)(COC(=O)c1cccnc1)COC(=O)c1cccnc1)c1cccnc1 [niceritrol]
inactive: 1 nM -3.51% | 8.33 nM -0.29% | 100 nM 2.18% | 833.33 nM 0.03% | 10000 nM 6.17%

Cc1cc(O)c2c(c1)C(=O)c1cccc(O)c1C2=O [chrysophanic-acid]
inactive: 1 nM -0.27% | 8.33 nM 0.87% | 100 nM 0.28% | 833.33 nM -0.5% | 10000 nM 5.09%

CCO[C@@H](Cc1ccc(OCCn2c(C)ccc2-c2ccc(SC)cc2)cc1)C(=O)O [saroglitazar]
inactive: 1 nM 1% | 8.33 nM -0.85% | 100 nM -1.26% | 833.33 nM 0.64% | 10000 nM 1.31%

Cc1cc(C)c(S(=O)(=O)Nc2ccccc2C(F)(F)F)c(C)c1
inactive: 1 nM 2.1% | 8.33 nM 6.17% | 100 nM 4.56% | 833.33 nM 2.55% | 10000 nM 4.64%

OC[C@@H](O)[C@@H](O)[C@H](O)[C@@H](O)CO [sorbitol]
inactive: 1 nM 0.49% | 8.33 nM -0.64% | 100 nM -0.23% | 833.33 nM 1.86% | 10000 nM 1.46%

C[C@]12CC[C@@H]3c4ccc(OS(=O)(=O)O)cc4CC[C@H]3[C@@H]1CCC2=O [estropipate]
inactive: 1 nM -1.99% | 8.33 nM 1.92% | 100 nM 0.66% | 833.33 nM 1.96% | 10000 nM -6.12%
